The results in this text go back to PubChem BioAssay (EPA / NIEHS).

The source made the active and inactive calls. How the source made its calls: active means hit-call score of the fitted dose curve at least 0.9, where 1 is the maximum; inactive means score below 0.9.

Chain of E-selectin (Homo sapiens) (P16581 whole entry, looked up): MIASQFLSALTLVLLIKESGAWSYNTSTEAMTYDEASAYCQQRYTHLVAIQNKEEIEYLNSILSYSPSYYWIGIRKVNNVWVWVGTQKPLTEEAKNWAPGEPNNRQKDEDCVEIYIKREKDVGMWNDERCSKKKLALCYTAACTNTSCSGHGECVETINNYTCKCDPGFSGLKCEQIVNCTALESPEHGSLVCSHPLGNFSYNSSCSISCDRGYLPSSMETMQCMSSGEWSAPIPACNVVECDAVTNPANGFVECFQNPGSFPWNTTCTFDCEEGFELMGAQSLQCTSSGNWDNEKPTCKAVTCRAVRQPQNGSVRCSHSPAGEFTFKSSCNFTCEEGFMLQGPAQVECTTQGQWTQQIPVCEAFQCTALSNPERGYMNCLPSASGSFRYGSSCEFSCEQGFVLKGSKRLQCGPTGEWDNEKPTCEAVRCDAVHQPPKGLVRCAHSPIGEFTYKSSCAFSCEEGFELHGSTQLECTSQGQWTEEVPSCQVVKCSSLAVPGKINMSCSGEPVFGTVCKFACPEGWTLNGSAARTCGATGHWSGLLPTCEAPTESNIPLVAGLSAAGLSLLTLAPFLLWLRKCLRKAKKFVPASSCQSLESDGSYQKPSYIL

Read-out in this assay: E-selectin (Homo sapiens) (UniProt P16581)
In words: BSK_SAg_Eselectin: BioMAP Diversity Plus: SAg Assay for Eselectin Biomarker Activity (AID 2283091). The settings on record: primary human HUVEC with PBMC; actives raise or lower the signal. A digest of the protocol:
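Endpoint values derive from bidirectional fitting relative to DMSO, using ELISA-measured E-selectin in a human vascular co-culture (umbilical vein endothelium plus PBMC) sampled 24 h after dosing.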
For `Cc1ccc(Nc2ccc(O)c3c2C(=O)c2ccccc2C3=O)cc1`, the result was inactive. On to `CC(=O)Nc1ccccc1O`, for which the outcome was inactive.

The AC50 is the concentration giving half of the maximal activity seen. `O=C1OC2(c3cc(Br)c(O)c(Br)c3Oc3c2cc(Br)c(O)c3Br)c2c(Cl)c(Cl)c(Cl)c(Cl)c21`: the concentration at half-maximal activity (AC50) was 6.53 µM (active). With `CC1CCC(C(C)CS)CC1S` (stereo not given), the AC50 is 30.8 µM (active). In the case of `COC(=O)c1ccc(C)cc1`, the outcome was inactive. On to `CC(=O)O[C@]1(C(C)=O)CC[C@H]2[C@@H]3C[C@H](C)C4=CC(=O)CC[C@]4(C)[C@H]3CC[C@@]21C`, for which the outcome was inactive. On the same count and under the same terms, with `CC(=O)/C=C/C1=C(C)CCCC1(C)C` the entry was “inactive”.

Regarding `CCCCC/C=C/C=C/C=O`, the concentration at half-maximal activity (AC50) is 28.3 µM (active).

With `c1ccc2sc(SN(C3CCCCC3)C3CCCCC3)nc2c1`, the outcome was inactive. Regarding `c1ccc2c(c1)c1cccc3ccc4cccc2c4c31`, the outcome was inactive. The same measure, in the same setting: with `O=C(O)c1ccc([N+](=O)[O-])cc1` the entry was “inactive”; with `CCn1c2ccccc2c2cc(N)ccc21`, “inactive”.

In the case of `Cc1ccc(O)c(C(C)(C)C)c1`, the AC50 was 37.5 µM (active).

For the compound `CNC[C@H](O)c1cccc(O)c1`, the outcome was inactive. The same measure, in the same setting: for `O=P(c1ccccc1)(c1ccccc1)c1ccccc1` the value was “inactive”.
